Screening data: PubChem BioAssay, National Center for Advancing Translational Sciences (NCATS)
Only some compounds are listed: those with a hit (about 19% of all), similar ones and a draw of the others.
SW480 rereplic: DNA re-replication induction in SW480 cells; SW480 DNA re-replication, Hoechst DNA content imaging, 48 h; Potency, µM (titrated, usually from 46.1 µM), for inactives: at the highest dose re-replication activation, actives largely listed as activators; 1.8% of 340,000 active; further: potency means the concentration at half of the fitted maximal effect; % of control where 0% means no effect; nearly all actives have a fitted effect of over 55% in size
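Compounds, transferred as 23 nL by pin tool, were incubated with cells for 48 hr; DNA content per nucleus was then quantified by Hoechst staining and fluorescence plate imaging.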
IL-1B inflam inh: inhibitors of inflammasome signaling (IL-1 beta secretion); THP-1 LPS/ATP IL-1B secretion, AlphaLISA, 16 h; stronger effect = lower value; activity change, % at 57.5 µM; AID 743279; 4.7% of 360,000 active; in the data active means activity change below about -50%; inconclusive means mostly about -30% to -49%; further: on the % scale 0 is the no-effect control and ±100 the full control effect
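THP-1 cells pretreated 1 hr with compounds (up to 57.5 uM final), then stimulated with LPS (250 ng/mL final) plus ATP (1.25 mM final); secreted IL-1B measured by AlphaLISA after 16 hr, decreased signal indicating inhibition.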
BCR signal inh: inhibitors of chronic active B-cell receptor signaling; Potency, µM (doses to about 46.1 µM), for inactives: at the top dose activity change, negative = inhibition, usual class: inhibitors; 0.05% of 340,000 active; ABC-DLBCL IkBa-CBG/CBR reporter, luminescence ratio, 4 h; active means well fitted inhibition curve with a large enough effect in the signal ratio, with a control signal flat, not every such curve was filed as active; inconclusive means small, poorly fitted or top-dose-only effect, or effect the other way, or a change in a side signal; the % refers to the signal ratio;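 further: potency means the concentration at half of the fitted maximal effect; plate controls were basal doxycycline-induced cells for no effect and cells given 10 µM MG132 for full effect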
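Cell line TMD8 (human ABC DLBCL), stably expressing tet-inducible CBG68-IkBa fusion and CBR; IMDM/0.5% FBS; cpd up to 46 uM; dox induction, 4 h, 37C/5% CO2; dual luminescence; green/red ratio; MG132 control.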
TDP1 cell CPT: growth inhibition of DT40 Tdp1-/-;hTDP1 cells with camptothecin (screen for TDP1 inhibitors); chicken DT40 Tdp1-/-;hTDP1 cells + 20 nM CPT, ATP luminescence, 48 h; Potency, µM (titrated, usually from 46.2 µM), inactives show top-dose activity change, negative = growth inhibition, most hits filed as inhibitors; 12% of 420,000 active; further: potency means the concentration at half of the fitted maximal effect; on the % scale 0 is the no-effect control and ±100 the full control effect; nearly all actives have a fitted effect of over 55% in size
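Chicken DT40 Tdp1-/- cells stably complemented with human TDP1 were seeded at 400 cells/well in medium containing 20 nM camptothecin, exposed to pin-transferred compounds, and grown at 37 °C for at least 48 hr. Viability was read as ATP luminescence.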
MCF10A rereplic: inducers of DNA re-replication in MCF 10A breast cells | 2.9% of 350,000 active | MCF 10A DNA re-replication, Hoechst nuclear intensity, 48 h | Potency, µM (highest dose often 46.1 µM), for inactives: at the top dose activity, positive = re-replication, hits mostly activators | AID 624296; further: potency means the concentration at half of the fitted maximal effect; % of control where 0% means no effect; nearly all actives have a fitted effect of over 50% in size
DT40 TDP1 no CPT: qHTS for Inhibitors of human tyrosyl-DNA phosphodiesterase 1 (TDP1): qHTS in cells in absence of CPT. DT40 Tdp1-/- hTDP1 cells, no CPT, ATP luminescence, 48 h. Potency, µM (titrated, usually from 46.2 µM), inactives show top-dose activity change, negative = growth inhibition, actives largely listed as inhibitors. 15% of 420,000 active. AID 686978, 2013; further: potency means the concentration at half of the fitted maximal effect; on the % scale 0 is the no-effect control and ±100 the full control effect; nearly all actives have a fitted effect of over 55% in size
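Camptothecin absent (DMSO only). Human TDP1-complemented DT40 knockout cells, 400 cells/well, 37 °C for minimum 48 hr; ATP measured via CellTiter-Glo, 30 min dark incubation, luminescence.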
Starred values were filed as active, the others as inactive; u = inconclusive; x = no result given; ! = a repeat was not active. Unless noted, the call rests on the fitted dose curve; in most records, active means well fitted curve in the direction sought with a large enough effect; inconclusive means small, poorly fitted or top-dose-only effect, or another doubt; inactive means no such curve, though single readings can be large; an effect the other way counts as inactive or inconclusive.

SMILES	SW480 rereplic	IL-1B inflam inh	BCR signal inh	TDP1 cell CPT	MCF10A rereplic	DT40 TDP1 no CPT
CCOC(=O)[C@]12CCC=C1N(Cc1ccccc1)C(=O)[C@H](CC(=O)NCCc1ccccc1OC)C2	x	-4	x	u	x	u
Cc1ccc2c(c1)cc1c(=O)n(CC(=O)N3CCCCC3)nc(C)n12	x	x	x	1%	x	u
O=C(c1cccc(F)c1)N1CCN(C(=O)c2cc3nc(-c4ccco4)cc(C(F)(F)F)n3n2)CC1	-4%	-2	-7%	-24%	10%	15µM*
CCCCCCCCCC(=O)NO	-11%	x	x	u	2%	u
Cc1ccc(NC(=O)C(Cc2ccccc2)NS(=O)(=O)c2ccc3c(c2)oc(=O)n3C)cc1F (centres undefined)	x	x	x	-10%	x	-17%
CCCNC(=O)c1cc(C2CCCCN2C(=O)CCCc2ccccc2)on1 (centres undefined)	x	26	x	-23%	x	-20%
Nc1ncc(S(=O)(=O)c2ccc([N+](=O)[O-])cc2)s1	u	20	x	u	-13%	u
CCCc1ccc(C(C)NC(=O)c2cnccn2)cc1 (centres undefined)	-1%	20	0%	u	14%	23µM*
O=C(C1CCCN(c2ncnc3c2nc2n3CCCCC2)C1)N1CCN(c2ccccc2)CC1 (centres undefined)	2%	11	2%	u	-10%	2.1µM*
O=C(NCCOc1ccccc1)c1ccccc1[N+](=O)[O-]	2%	12	-13%	-4%	1%	-3%
O=C(N/N=C/c1cn[nH]c1-c1ccc(Cl)cc1)c1ccc([N+](=O)[O-])cc1	18%	12	u	-1%	-11%	-9%
N#C/C(=C\c1ccccc1O)C(=O)Nc1ccccn1	-6%	18	-2%	4%	6%	-3%
COc1ccc(NC(=O)c2ccco2)cc1NC(=O)C(C)Oc1ccc(Cl)cc1Cl (centres undefined)	x	x	x	9.2µM*	x	6.5µM*
CCOc1ccccc1OCCCC(=O)Nc1ccc(Cl)c(S(=O)(=O)N2CCOCC2)c1	4%	13	0%	u	9%	u
C[C@H](NC(=O)c1nc[nH]c1C(=O)NC(c1ccccc1)c1ccccc1)C(=O)OCc1ccccc1	4%	4	-2%	23µM*	-21%	23µM*
COC(=O)c1sc(-c2ccc(C(C)(C)C)cc2)cc1NC(=O)CSCC(=O)O	-18%	0	-4%	u	15µM*	u
CCC(=O)N1CCc2cc(S(=O)(=O)NCCC(=O)N3CCN(c4cccc(C)c4)C(C)C3)ccc21 (centres undefined)	-8%	-3	0%	21µM*	9%	9.2µM*
Cc1ccc(/C=C/C(=O)c2ccccc2O)cc1	u	-102*	8%	u	u	u
Cc1ccc(-c2ocnc2C(=O)N2CCN(C(=O)c3cccs3)CC2)cc1	-7%	-9	-14%	10%	0%	-6%
O=C(Cn1sc2ccccc2c1=O)Nc1ccccc1	x	-104*	x	2.3µM*	x	2.1µM*
Cc1ccc(S(=O)(=O)N2CCN(CC(=O)NC3CCCc4ccccc43)CC2)cc1C (centres undefined)	u	-54*!	u	u	19%	18µM*
